The values below come from PubChem BioAssay.

Test [1] concerns PRMT1 (protein arginine N-methyltransferase 1). Put plainly: PRMT1 binders on small-molecule microarrays, primary screen, biochemical, small-molecule microarray, 635 nm fluorescence (AID 1088).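 Also: binding of Prmt1 protein to compounds spotted on small-molecule microarray slides.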 Conditions: small-molecule microarray binding, higher = more signal.
A short description of test [2]: yeast growth modulation, basal conditions, primary screen, YJM789 clinical isolate, OD600, 24 h (AID 1089).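 Also: growth of clinical yeast isolate S. cerevisiae YJM 789 seeded 1000 cells per well; test concentration not given here.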 Conditions: S. cerevisiae YJM789 growth, higher = more signal, called active from +8 up or from −8 down.
Test [3] is described as follows: fission yeast growth modulation, primary screen, strain 972, OD600, 24 h, no modulator (AID 1090).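 Also: basal condition with compound alone and no growth modifier present; test concentration not given here.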 Conditions: S. pombe 972 growth, higher = more signal, called active from +8 up or from −8 down.
The nature of test [4]: S. cerevisiae growth modulation with rapamycin, primary screen, strain BY4716, OD600, 96 h (AID 1091). Also: test concentration not given here. Conditions: higher = more signal, called active from +8 up or from −8 down.
Test [5] addresses Torsin-1A-interacting protein 2 (Homo sapiens) (UniProt Q8NFQ8). Put plainly: LULL1 binders on small-molecule microarray, primary screen, cell lysate, human LULL1 lysate, 635/667 nm fluorescence (AID 1092).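 Also: probe is lysate of COS7 cells overexpressing human LULL1; score merges per-feature 667 nm fluorescence with signal-to-noise.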 Conditions: hLULL1 lysate binding, 635 nm fluorescence, higher = more signal.
The nature of test [6]: E. coli growth modulation, two-sided OD650, primary screen, E. coli filamentation project, strain DRC41, 24 h (AID 1093).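 Also: MC1000 strain lacking acrAB efflux and sulA so SOS filamentation is blocked; test concentration not given here.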 Conditions: OD650, 24 h, higher = more signal, called active from +8 up or from −8 down.
A short description of test [7]: small-molecule microarray binders of probe aLefty2, primary screen, biochemical, biotinylated probe, 635/667 nm fluorescence (AID 1094).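 Also: score merges spot fluorescence near 667 nm with spot signal-to-noise ratio.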 Conditions: higher = more signal.
The test system of test [8] is Noggin (protein binding on small-molecule microarray). Put plainly: Noggin binders on small-molecule microarray, primary screen, biochemical, 635/667 nm fluorescence (AID 1095).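 Also: score merges 667 nm feature fluorescence with signal to noise over triplicate slides.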 The following applies: 635 nm fluorescence, higher = more signal.
Test [9] addresses Neurogenic locus notch homolog protein 3 (Homo sapiens) (UniProt Q9UM47). Put plainly: NOTCH3 binders on small-molecule microarray, primary screen, biochemical, 635/667 nm fluorescence (AID 1096). The following applies: NOTCH3 binding, 635 nm fluorescence, higher = more signal.
Test [10] in a line: small-molecule microarray binders of probe aEGFR, primary screen, biochemical, biotinylated probe, 635/667 nm fluorescence (AID 1097).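 Also: probe is a biotinylated anti-EGFR antibody binding compounds printed on slides; score combines fluorescence near 667 nm and signal to noise of each spot.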 The following applies: higher = more signal.
Test [11] concerns Plasmodium falciparum Sir2 (PF13_0152, Sir2A). Put plainly: pfSir2 binders on small-molecule microarrays, primary screen, biochemical, small-molecule microarray, 635 nm fluorescence (AID 1098).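 Also: score merges spot fluorescence intensity with its signal-to-noise ratio.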 Conditions: small-molecule microarray binding, fluorescence 635 nm; higher = more signal.
A short description of test [12]: small-molecule microarray binders of probe aDKK1, primary screen, biochemical, biotinylated probe, 635/667 nm fluorescence (AID 1099).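 Also: score merges 667nm spot fluorescence with signal to noise across triplicate slides; reference of the scale not given here.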 Conditions: higher = more signal.
The nature of test [13]: small-molecule microarray binders of probe aCHRDL2, primary screen, biochemical, biotinylated probe, 635/667 nm fluorescence (AID 1100). The following applies: higher = more signal.
Test [14] can be described thus: splicing luciferase reporter signal modulators, primary screen, spliceosome inhibition project, cell-based, HEK293, splice +/- reporter (AID 1101).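 Also: HEK293 cells carrying a splicing-competent luciferase reporter gene; test concentration not given here.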 Conditions: luminescence, 24 h, higher = more signal, called active from +8 up or from −8 down.
Test [15] addresses Fibroblast growth factor 10 (Homo sapiens) (UniProt O15520). Put plainly: FGF10 binders on small-molecule microarrays, primary screen, biochemical, small-molecule microarray, 635 nm fluorescence (AID 1102). Conditions: FGF10 binding, fluorescence 635 nm, higher = more signal.
The test system of test [16] is glycogen synthase kinase-3 (GSK3A per assay name; protocol says GSK3B). Put plainly: GSK3 binders on small-molecule microarrays, primary screen, biochemical, small-molecule microarray, 635 nm fluorescence, GSK3A (AID 1103). Also: the record names both GSK3A and GSK3B. Conditions: small-molecule microarray binding, fluorescence 635 nm; higher = more signal.
Test [17] addresses Epidermal growth factor receptor (Homo sapiens) (UniProt P00533). Put plainly: EGFR binders on small-molecule microarrays, primary screen, biochemical, small-molecule microarray, 635 nm fluorescence (AID 1104).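 Also: score merges 667 nm emission intensity with spot signal to noise over triplicate slides.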 Conditions: EGFR binding, higher = more signal.
Test [18] concerns the target Follistatin-related protein 3 (Homo sapiens) (UniProt O95633). Put plainly: FSTL3 binders on small-molecule microarrays, primary screen, biochemical, small-molecule microarray, 635 nm fluorescence (AID 1105).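 Also: score merges emission near 667 nm and signal to noise per printed spot across three slides.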 Conditions: FSTL3 binding, higher = more signal.
Test [19] has as its target Dickkopf-related protein 1 (Homo sapiens) (UniProt O94907). Put plainly: DKK1 binders on small-molecule microarrays, primary screen, biochemical, small-molecule microarray, 635 nm fluorescence scan (AID 1106).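 Also: score merges emission near 667 nm with signal to noise over three replicate slides.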 The following applies: DKK1 binding, higher = more signal.
For test [20], the system named is Inhibin beta A chain (activin A). Put plainly: INHBA (activin A) binders on microarrays, primary screen, biochemical, small-molecule microarray, 635 nm fluorescence scan (AID 1107).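 Also: mouse activin A protein probed at 4.33 µg/mL on printed slides; score merges bound-protein fluorescence near 667 nm with spot signal-to-noise.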 The following applies: small-molecule microarray binding, higher = more signal.

The source made the active and inactive calls.

Torsin-1A-interacting protein 2 (Homo sapiens), sequence (Q8NFQ8 whole entry, looked up): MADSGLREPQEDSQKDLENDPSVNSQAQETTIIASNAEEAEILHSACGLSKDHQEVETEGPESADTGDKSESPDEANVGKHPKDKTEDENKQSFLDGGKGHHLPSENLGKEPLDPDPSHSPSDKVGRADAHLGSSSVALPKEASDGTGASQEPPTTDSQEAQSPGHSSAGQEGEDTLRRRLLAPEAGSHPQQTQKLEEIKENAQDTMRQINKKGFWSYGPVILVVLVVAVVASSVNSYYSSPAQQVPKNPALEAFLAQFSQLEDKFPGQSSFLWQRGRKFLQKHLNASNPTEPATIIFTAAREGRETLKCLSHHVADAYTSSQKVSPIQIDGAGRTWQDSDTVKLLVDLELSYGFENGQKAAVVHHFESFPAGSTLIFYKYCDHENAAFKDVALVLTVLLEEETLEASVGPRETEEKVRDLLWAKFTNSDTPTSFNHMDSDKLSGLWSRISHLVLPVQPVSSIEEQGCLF
Dickkopf-related protein 1 (Homo sapiens), sequence (O94907 whole entry, looked up): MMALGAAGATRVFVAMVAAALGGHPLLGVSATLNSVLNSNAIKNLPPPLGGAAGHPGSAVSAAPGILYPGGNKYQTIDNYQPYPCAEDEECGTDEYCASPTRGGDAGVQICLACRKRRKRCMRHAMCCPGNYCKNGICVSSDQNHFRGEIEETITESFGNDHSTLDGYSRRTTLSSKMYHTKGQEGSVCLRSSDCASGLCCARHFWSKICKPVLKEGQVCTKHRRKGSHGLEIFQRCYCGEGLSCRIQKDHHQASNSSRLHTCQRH
Neurogenic locus notch homolog protein 3 (Homo sapiens), sequence (Q9UM47 whole entry, looked up): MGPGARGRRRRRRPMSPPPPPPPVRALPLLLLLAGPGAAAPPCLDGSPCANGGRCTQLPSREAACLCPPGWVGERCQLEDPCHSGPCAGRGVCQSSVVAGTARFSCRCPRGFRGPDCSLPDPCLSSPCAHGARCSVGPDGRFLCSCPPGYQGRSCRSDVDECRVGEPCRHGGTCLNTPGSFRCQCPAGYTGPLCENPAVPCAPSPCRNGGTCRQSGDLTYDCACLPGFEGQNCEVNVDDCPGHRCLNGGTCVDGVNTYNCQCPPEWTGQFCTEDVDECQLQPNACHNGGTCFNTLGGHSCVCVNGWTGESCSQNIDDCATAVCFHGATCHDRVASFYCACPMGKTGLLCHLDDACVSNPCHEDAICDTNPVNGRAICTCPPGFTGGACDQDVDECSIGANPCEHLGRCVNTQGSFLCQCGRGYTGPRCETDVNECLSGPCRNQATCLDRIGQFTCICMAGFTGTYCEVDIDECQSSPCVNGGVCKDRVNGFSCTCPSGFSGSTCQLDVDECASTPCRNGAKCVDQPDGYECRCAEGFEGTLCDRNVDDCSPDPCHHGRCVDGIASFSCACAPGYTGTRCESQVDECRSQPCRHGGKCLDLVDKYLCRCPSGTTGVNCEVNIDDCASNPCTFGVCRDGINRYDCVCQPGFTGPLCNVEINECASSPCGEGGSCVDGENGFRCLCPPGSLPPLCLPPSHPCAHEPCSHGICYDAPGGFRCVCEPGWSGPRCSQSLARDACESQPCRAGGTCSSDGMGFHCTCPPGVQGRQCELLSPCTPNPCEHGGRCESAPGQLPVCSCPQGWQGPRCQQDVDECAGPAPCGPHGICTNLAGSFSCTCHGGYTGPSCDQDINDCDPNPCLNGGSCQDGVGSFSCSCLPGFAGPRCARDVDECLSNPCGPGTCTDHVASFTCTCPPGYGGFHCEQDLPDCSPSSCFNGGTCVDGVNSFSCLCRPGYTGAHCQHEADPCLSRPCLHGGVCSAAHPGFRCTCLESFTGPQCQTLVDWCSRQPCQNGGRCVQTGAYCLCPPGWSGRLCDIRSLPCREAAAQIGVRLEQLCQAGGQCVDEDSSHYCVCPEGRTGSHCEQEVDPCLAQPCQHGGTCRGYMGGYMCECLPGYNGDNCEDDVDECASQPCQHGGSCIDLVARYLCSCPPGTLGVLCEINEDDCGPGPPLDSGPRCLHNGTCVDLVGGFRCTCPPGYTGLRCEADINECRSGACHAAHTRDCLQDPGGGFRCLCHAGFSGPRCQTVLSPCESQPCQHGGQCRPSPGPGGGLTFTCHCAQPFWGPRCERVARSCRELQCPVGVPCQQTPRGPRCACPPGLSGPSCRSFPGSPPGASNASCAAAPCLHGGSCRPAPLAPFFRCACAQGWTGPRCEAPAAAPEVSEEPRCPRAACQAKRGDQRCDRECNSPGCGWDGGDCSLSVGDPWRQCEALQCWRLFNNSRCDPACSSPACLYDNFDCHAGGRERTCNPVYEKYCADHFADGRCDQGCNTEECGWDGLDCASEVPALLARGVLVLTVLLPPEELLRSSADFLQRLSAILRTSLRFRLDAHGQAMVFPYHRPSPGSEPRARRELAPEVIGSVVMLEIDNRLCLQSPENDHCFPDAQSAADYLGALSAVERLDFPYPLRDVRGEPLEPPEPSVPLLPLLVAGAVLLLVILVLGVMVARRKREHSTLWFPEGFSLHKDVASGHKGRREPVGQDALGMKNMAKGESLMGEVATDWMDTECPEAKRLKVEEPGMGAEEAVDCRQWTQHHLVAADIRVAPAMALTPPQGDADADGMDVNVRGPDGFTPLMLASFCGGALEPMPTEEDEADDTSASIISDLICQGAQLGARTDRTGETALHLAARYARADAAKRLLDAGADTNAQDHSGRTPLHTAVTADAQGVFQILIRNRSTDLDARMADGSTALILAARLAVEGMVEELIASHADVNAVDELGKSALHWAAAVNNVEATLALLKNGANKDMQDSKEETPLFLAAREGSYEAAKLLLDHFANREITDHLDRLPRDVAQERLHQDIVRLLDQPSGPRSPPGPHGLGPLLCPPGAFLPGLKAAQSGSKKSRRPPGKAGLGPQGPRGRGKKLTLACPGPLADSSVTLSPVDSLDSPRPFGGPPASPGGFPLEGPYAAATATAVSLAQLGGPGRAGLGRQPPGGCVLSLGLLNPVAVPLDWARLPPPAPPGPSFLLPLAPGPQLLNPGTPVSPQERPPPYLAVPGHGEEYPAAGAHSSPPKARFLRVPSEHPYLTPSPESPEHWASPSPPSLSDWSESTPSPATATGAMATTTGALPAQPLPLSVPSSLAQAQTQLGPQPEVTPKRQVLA
Follistatin-related protein 3 (Homo sapiens), sequence (O95633 whole entry, looked up): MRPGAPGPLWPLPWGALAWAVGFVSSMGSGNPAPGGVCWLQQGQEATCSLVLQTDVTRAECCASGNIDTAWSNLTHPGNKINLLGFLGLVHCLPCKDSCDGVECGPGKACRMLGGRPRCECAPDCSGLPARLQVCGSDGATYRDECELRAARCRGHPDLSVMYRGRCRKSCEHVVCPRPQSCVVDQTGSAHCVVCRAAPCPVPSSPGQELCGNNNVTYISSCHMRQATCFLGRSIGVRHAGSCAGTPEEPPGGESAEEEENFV
Epidermal growth factor receptor (Homo sapiens), sequence (P00533 whole entry, looked up): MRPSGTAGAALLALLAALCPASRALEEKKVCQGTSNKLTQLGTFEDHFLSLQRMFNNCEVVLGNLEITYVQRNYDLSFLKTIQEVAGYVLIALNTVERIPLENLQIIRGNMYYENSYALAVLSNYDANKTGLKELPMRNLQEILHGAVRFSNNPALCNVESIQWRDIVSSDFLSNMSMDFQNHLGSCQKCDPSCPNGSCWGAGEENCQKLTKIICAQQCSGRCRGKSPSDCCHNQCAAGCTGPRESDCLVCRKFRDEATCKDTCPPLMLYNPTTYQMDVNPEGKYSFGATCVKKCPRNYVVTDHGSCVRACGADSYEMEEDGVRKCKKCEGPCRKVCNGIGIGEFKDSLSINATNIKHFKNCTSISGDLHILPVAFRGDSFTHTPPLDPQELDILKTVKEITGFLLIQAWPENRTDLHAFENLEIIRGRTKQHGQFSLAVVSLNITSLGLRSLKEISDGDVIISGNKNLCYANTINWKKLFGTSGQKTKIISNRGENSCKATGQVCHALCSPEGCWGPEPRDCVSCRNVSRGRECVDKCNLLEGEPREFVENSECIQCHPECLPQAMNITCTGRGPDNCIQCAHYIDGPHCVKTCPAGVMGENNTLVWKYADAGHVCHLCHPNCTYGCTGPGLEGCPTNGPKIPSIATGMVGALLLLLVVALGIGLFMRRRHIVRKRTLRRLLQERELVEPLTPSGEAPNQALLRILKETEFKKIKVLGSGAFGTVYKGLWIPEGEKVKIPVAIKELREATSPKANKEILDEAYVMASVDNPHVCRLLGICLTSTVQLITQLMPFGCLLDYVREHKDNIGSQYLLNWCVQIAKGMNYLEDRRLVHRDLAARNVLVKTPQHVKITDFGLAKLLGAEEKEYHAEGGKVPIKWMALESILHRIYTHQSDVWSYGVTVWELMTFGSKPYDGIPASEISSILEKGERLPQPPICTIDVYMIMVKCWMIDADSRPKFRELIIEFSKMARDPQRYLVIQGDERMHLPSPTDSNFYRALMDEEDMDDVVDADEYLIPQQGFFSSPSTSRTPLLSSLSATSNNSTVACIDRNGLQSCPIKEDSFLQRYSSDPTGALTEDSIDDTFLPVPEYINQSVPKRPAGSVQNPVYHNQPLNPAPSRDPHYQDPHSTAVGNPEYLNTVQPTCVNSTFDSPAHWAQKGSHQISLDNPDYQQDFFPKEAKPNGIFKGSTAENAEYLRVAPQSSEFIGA
Fibroblast growth factor 10 (Homo sapiens), sequence (O15520 whole entry, looked up): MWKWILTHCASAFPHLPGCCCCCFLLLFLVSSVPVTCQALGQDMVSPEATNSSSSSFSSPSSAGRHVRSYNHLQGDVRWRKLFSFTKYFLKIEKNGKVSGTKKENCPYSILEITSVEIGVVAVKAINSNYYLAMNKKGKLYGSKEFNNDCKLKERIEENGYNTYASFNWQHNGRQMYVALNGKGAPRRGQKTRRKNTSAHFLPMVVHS

Take `COc1cccc([C@H]2Oc3ccc(OC)cc3C(=NOC(C)CN3CCCCc4nc(C)c(C)cc43)[C@@H]2O)c1` (stereo not given in full): the composite z-score in test [1] came to 1.03; in test [5] it was 1.45; in test [7], 0.0344; in [8], 0.0286; in [9] it was 0.32; in test [10], 0.044. Besides, the composite z-score in test [11] is -0.0106; in test [12], -0.151; in test [13] it was -0.223; in test [15] it was 0.422; in test [16], -0.313; in test [17] it was 0.132. For the same compound, the composite z-score came to 0.179 in [18], 0.064 in test [19] and 0.937 in [20]. In addition, the z-score in test [2] is -0.915 (inactive); in test [3] it was -1.19 (inactive); in test [4], -1.48 (inactive); in [6] it was 1.25 (inactive); in test [14] it was -0.49 (inactive).
Regarding `CCOC(=O)CCN1C(=O)[C@H]2[C@H]3[C@H](O)[C@H](O)CC(=NOCc4ccccc4)[C@H]3CC[C@H]2C1=O`, the composite z-score in test [1] is -0.112; in test [5], 0.374; in [7] it was 0.58; in test [8], -0.316; in test [9] it was -0.665; in test [10] it was 0.276. For the same compound, the composite z-score is 0.1 in test [11]; 1.27 in test [12]; 1.32 in test [13]; -0.556 in [15]; -0.395 in [16]; 0.193 in [17]. Also, the values for the composite z-score in [18], in [19] and in [20] were -0.828, -1.06 and 0.288, respectively. In addition, the z-score in [2] was 0.819 (inactive); in test [3] it was 1.04 (inactive); in test [4], 0.492 (inactive); in test [6] it was 1.08 (inactive); in test [14], 0.509 (inactive).
As to `C#CCCCON=C1C[C@@H](O)[C@@H](O)[C@@H]2[C@@H]3C(=O)N(CCC(=O)OCC)C(=O)[C@@H]3CC[C@H]12`, the composite z-score in test [1] is 1.48; in test [5], 1.28; in test [7], -0.104; in test [8], 0.4; in test [9], 1.1; in test [10], -0.0419. For the same compound, the composite z-score in test [11] is 1; in test [12], 0.286; in [13], -0.491; in [15], 0.628; in test [16], 0.814; in test [17], 0.542. Further, the composite z-score is 1.16 in [18], 0.389 in test [19] and -0.422 in test [20]. Besides, the z-score in test [2] is -1.64 (inactive); in test [3], -1.32 (inactive); in [4], -0.947 (inactive); in test [6] it was 0.299 (inactive); in test [14], -1.79 (inactive).
For the compound `CO[C@H]1COC(=O)[C@@H](C)COC(=O)[C@H](C)NC(=O)CC=C[C@H]1C`, the composite z-score in test [1] was 1.23; in test [5], 0.0586; in test [7], -0.212; in [8], 1.64; in [9], 0.195; in [10] it was 0.0673. The composite z-score in test [11] is 0.473; in test [12] it was -0.537; in test [13], -1.73; in [15], 0.577; in [16], 0.732; in [17], 0.785. In addition, the figures for the composite z-score in test [18], in test [19] and in test [20] were 1.54, 1.32 and 1.13, respectively. For the same compound, the z-score in test [2] is 0.508 (inactive); in [3], 0.0971 (inactive); in test [4], -0.431 (inactive); in test [6], 0.414 (inactive); in test [14], -0.0731 (inactive).
`COCCNC(=O)OCC1CCCC2(CC(OC(=O)NCc3ccc4c(c3)OCO4)CC(CCC(=O)N[C@@H](C)C(=O)OC)O2)O1` (stereo not given in full): the composite z-score is 1.52 in test [1]; 1.55 in test [5]; -0.161 in test [7]; 0.54 in test [8]; 1.1 in [9]; -0.0286 in [10]. The composite z-score was 0.742 in test [11]; -0.205 in test [12]; -0.634 in test [13]; 0.696 in test [15]; 0.953 in test [16]; 0.696 in test [17]. In addition, the composite z-score in [18] worked out at 1.31; in test [19] it was 0.518; in test [20], 0.0253. For the same compound, the z-score in test [2] is -0.05 (inactive); in [3], 1.02 (inactive); in [4] it was -0.62 (inactive); in test [6], -0.427 (inactive); in [14] it was 0.442 (inactive).
